Among all 350,000 compounds or so, about 7,000 (2%) were called active. Many of the other results were omitted from the sample, so actives are more common in it than they were. A number with no mark means an inactive call. Cut-off read from the data, not from the text of the source: active = activation above about 40%; inconclusive = no clear call, values can overlap the other calls; inactive = below that.

A short description of the assay: raisers of Bmi1 knock-in reporter signal – mouse ES cells, Bmi1 luciferase knock-in, single point, esBAF inhibitor project, primary screen (AID 602393).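 Note: 0% = median of the plate's neutral control wells and 100% = double that signal; a rise in the Bmi1 reporter signal indicates esBAF inhibition.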 The note with it: 24 h, at 12.5 µM, active compounds read high, 100% = twice the neutral-well signal.
Regarding `CC=Cc1ccc2n(c1=O)C[C@@H]1[C@@H](CO)[C@H](C(=O)NCc3cccc(OC)c3)N[C@H]21` (mixture of isomers), the reporter increase was 0.983%. Then `COc1ccc(Nc2cc(Sc3ccc(OC)cc3)ncn2)cc1`, with 13.3%; and `COCC(=O)N(C)C[C@@H]1Oc2cc(C3=CCCC3)ccc2S(=O)(=O)N([C@@H](C)CO)C[C@H]1C`, with 0.332%.

In the case of `Cc1csc(NC(=O)NC2(C(F)(F)F)Oc3ccccc3O2)n1`, the reporter increase was -3.69%. In the case of `Cc1ccc(OCc2nc(C#N)c(N3CCCC3)o2)cc1` it was 6.84%; in that of `COc1ccccc1CNC(=O)COC(=O)c1sc(C)nc1C`, 6.65%; in that of `COc1ccc(C(=O)Nc2nncs2)c(OC)c1`, 72.1% (active).

As for `COCC(=O)N1C[C@@H](C)[C@H](OC)CN(C)C(=O)c2ccc(NC(=O)c3ccc(F)cc3)cc2OC[C@H]1C`, the reporter increase was -1.39%. Consider `COc1ccccc1-c1c(C)nn2c(C)c(C(C)=O)cnc12`, for which the reporter increase is -4.24%. Turning to `CC(C)C(=O)Nc1ccc2c(c1)oc1ccccc12`, the reporter increase was 60.1% (active).

Consider `O=C(Cn1c(NCCO)nc2ccccc21)c1ccc(Cl)cc1Cl`, for which the reporter increase is -0.748%. In the case of `COc1ccccc1S(=O)(=O)N[C@@H]1C=C[C@H](CC(=O)N2CCOCC2)O[C@@H]1CO`, the reporter increase is -2.3%.

On to `C[C@@H]1CCCCO[C@@H](CN(C)C(=O)NC2CCCCC2)[C@H](C)CN([C@@H](C)CO)C(=O)c2cc(NC(=O)Nc3ccc(F)cc3)ccc2O1`, for which the reporter increase was 3.77%.

In the case of `O=C([C@@H]1[C@@H](CO)[C@@H]2Cn3c(ccc(C4=CCCC4)c3=O)[C@H]1N2C(=O)c1ccncc1)N1CCCCC1`, the reporter increase is -2.02%.

`Cc1ccc(S(=O)(=O)Nc2ccc3c(c2)C(=O)N([C@H](C)CO)C[C@H](C)[C@@H](CN(C)S(=O)(=O)c2cn(C)cn2)OCCCC[C@H](C)O3)cc1`: the reporter increase was -6.8%.

In the case of `O=C1N=C(N2CCOCC2)CS1`, the reporter increase was 0.767%. Turning to `CCCNC(=O)C[C@@H]1C[C@@H]2c3cc(N(C)C)ccc3O[C@@H]2[C@H](CO)O1`, the reporter increase was 1.01%. As to `C[C@H](CO)N1C[C@H](C)[C@@H](CN(C)C(=O)Nc2ccc3c(c2)OCO3)OCCCC[C@H](C)Oc2ccc(NC(=O)Nc3ccc4c(c3)OCO4)cc2C1=O`, the reporter increase was 45% (active). With `COc1ccccc1NC(=O)N[C@H]1CC[C@H](CCNS(=O)(=O)c2ccc(Cl)cc2)O[C@H]1CO`, the reporter increase is 16.7%. Turning to `CSc1ccccc1OCc1cc(C(=O)N2C[C@H]3CC[C@H]2C3)no1`, the reporter increase was 87.7% (active).

For `Cn1cnc(CCNC(=O)[C@H]2[C@H](CO)[C@H]3Cn4c(cccc4=O)[C@H]3N2C(=O)Nc2ccccc2)c1`, the reporter increase is 6.91%.

For the origin of these results see PubChem BioAssay AID602393 (Broad Institute, 2012).
